PubChem BioAssay (Tox21)
Results filed as inconclusive are left out. Activity calls are given as the source filed them. Unless noted, the call rests on the fitted dose curve.

Test: qHTS assay to identify small molecule antagonists of the peroxisome proliferator-activated receptor gamma (PPARg) signaling pathway - cell viability counter screen (AID 743194; active means well fitted cell-killing curve with a large enough effect in the repeat runs; further: nearly all actives have a fitted effect of over 55% in size)
Settings: PPARg-bla HEK293H viability, CellTiter-Glo luminescence, 17 h, co-treated with 50 nM rosiglitazone; series mostly up to 62.6 µM; activity change, negative = cytotoxicity: at the top concentration
Procedure, shortened: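 Viability was measured as CellTiter-Glo luminescence in GeneBLAzer PPARg UAS-bla HEK293H cells. These cells had been exposed 17 h at 37 C to compounds together with rosiglitazone at 50 nM final, with the beta-lactamase readout taken in the same wells.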
On the % scale 0 is the no-effect control and ±100 the full control effect.

| SMILES | activity change, negative = cytotoxicity |
| --- | --- |
| CCc1cc2cc(OC)c(OC)cc2c(Cc2ccccc2)n1 | 17.5% (inactive) |
| CN1CCN(N)CC1 | 5.06% (inactive) |
| COC(=O)N[C@H](C(=O)N[C@@H](Cc1ccccc1)[C@@H](O)CN(Cc1ccc(-c2ccccn2)cc1)NC(=O)[C@@H](NC(=O)OC)C(C)(C)C)C(C)(C)C | 8.31% (inactive) |
| CC1=NN(c2cc(Cl)c(S(=O)(=O)O)cc2Cl)C(=O)C1N=Nc1ccc(S(=O)(=O)O)cc1 (centres undefined) | -15.7% (inactive) |
| CCCC(CCC)(C(=O)OCC)C(=O)OCC | 9.22% (inactive) |
| Cc1cn([C@@H]2O[C@H](CO)[C@@H](O)[C@@H]2F)c(=O)[nH]c1=O | 7.83% (inactive) |
| CCC(=O)c1ccc2c(c1)N(CCCN(C)C)c1ccccc1S2 | -17.3% (inactive) |
| CCOc1ccc(NS(=O)(=O)c2ccc(N)cc2)nn1 | 15.5% (inactive) |
| NC(=O)NS(=O)(=O)c1ccc(Cl)cc1 | -1.43% (inactive) |
| Cc1cc(NS(=O)(=O)c2ccc(N)cc2)nc(C)n1 | 7.43% (inactive) |
| c1ccc(CN(CC2=NCCN2)c2ccccc2)cc1 | -12.3% (inactive) |
| CCOC(=O)c1cc(=O)c2c(OCC(COc3cccc4oc(C(=O)OCC)cc(=O)c34)OC(=O)[C@@H](N)CCCCN)cccc2o1 | -0.636% (inactive) |
| CCCS(=O)c1ccc2nc(NC(=O)OC)[nH]c2c1 (centres undefined) | -0.763% (inactive) |
| CC[C@H]1CC[C@H](NCc2cc3c(cc2OC)[C@H]2C[C@H]2C(=O)N3C)[C@H](c2ccccc2)N1 | 1.98% (inactive) |
| CC(C)C(=O)OCC(C)(C)C(O)C(C)C (centres undefined) | -1.98% [at 81.1 µM] (inactive) |
| CCCC1CCC(=O)O1 (centres undefined) | 5.78% (inactive) |
| CCCOc1ccc2c(c1)CC[C@@H]1[C@@H]2CC[C@]2(C)C(OC)CC[C@@H]12 (some centres undefined) | -0.473% (inactive) |
| Cc1ccccc1C(=O)Nc1ccc(C(=O)N2CCCC(O)c3cc(Cl)ccc32)c(C)c1 (centres undefined) | -1.91% (inactive) |
| O=C(CCCl)NCc1ccccc1 | -10.7% (inactive) |
| CCCCCCOc1ccc(N)cc1 | 1.66% (inactive) |
| Cc1onc(-c2ccccc2)c1C(=O)Cl | -7.56% (inactive) |
| C/C(=N\O)[C@@H](C)NCC(C)(C)CN[C@H](C)/C(C)=N/O | 17.5% (inactive) |
| Cc1c[nH]c(=S)[nH]c1=O | -14.6% (inactive) |
| N#CSCC(=O)O | -5.99% (inactive) |
| O=C(C(Cl)Cl)N1CCOC12CCCCC2 | -17.4% (inactive) |
| CCCCCCn1c(=O)c2c(ncn2C)n(C)c1=O | -1.63% (inactive) |
| Nc1ccc2ccccc2c1S(=O)(=O)O | -2.05% [at 81.1 µM] (inactive) |
| CCN(CC)CCOc1ccc(Cc2ccccc2)cc1 | -5% (inactive) |

Test: qHTS assay for small molecule agonists of the antioxidant response element (ARE) signaling pathway (AID 743202; active means well fitted activation curve with a large enough effect in the signal ratio in the repeat runs, not every such curve was filed as active; the % refers to the signal ratio; further: potency means the concentration at half of the fitted maximal effect)
Settings: HepG2 ARE-bla reporter, beta-lactamase FRET, 16 h; series mostly up to 73.3 µM; activation: at the top concentration
Procedure, shortened: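 Quantitative high-throughput format in HepG2 cells bearing an integrated ARE-beta-lactamase reporter. Compound exposure lasted 16 h at 37 C, and fluorescence was read 2 h after adding LiveBLAzer B/G substrate at room temperature.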

| SMILES | activation | Potency |
| --- | --- | --- |
| CC1=NN(c2cc(Cl)c(S(=O)(=O)O)cc2Cl)C(=O)C1N=Nc1ccc(S(=O)(=O)O)cc1 (centres undefined) | -1.16% (inactive) |  |
| CC(C)C[C@H](NC(=O)OCC1c2ccccc2-c2ccccc21)C(=O)O | 20.9% (inactive) |  |
| CCCC(CCC)(C(=O)OCC)C(=O)OCC | -1.57% (inactive) |  |
| Cc1cn([C@@H]2O[C@H](CO)[C@@H](O)[C@@H]2F)c(=O)[nH]c1=O | -7.08% (inactive) |  |
| CN(C)CC[C@@H](c1ccc(Cl)cc1)c1ccccn1 | -4.94% (inactive) |  |
| NC(=O)NS(=O)(=O)c1ccc(Cl)cc1 | 8.83% (inactive) |  |
| Cc1cc(NS(=O)(=O)c2ccc(N)cc2)nc(C)n1 | 9.61% (inactive) |  |
| CCOC(=O)c1cc(=O)c2c(OCC(COc3cccc4oc(C(=O)OCC)cc(=O)c34)OC(=O)[C@@H](N)CCCCN)cccc2o1 | 4.54% (inactive) |  |
| CCCC1CCC(=O)O1 (centres undefined) | -7.15% (inactive) |  |
| Cc1ccccc1C(=O)Nc1ccc(C(=O)N2CCCC(O)c3cc(Cl)ccc32)c(C)c1 (centres undefined) | 6.4% (inactive) |  |
| CCCCCCOc1ccc(N)cc1 | 6.33% (inactive) |  |
| Cc1onc(-c2ccccc2)c1C(=O)Cl | 2.64% (inactive) |  |
| C/C(=N\O)[C@@H](C)NCC(C)(C)CN[C@H](C)/C(C)=N/O | -12.9% (inactive) |  |
| Cc1c[nH]c(=S)[nH]c1=O | -4.49% (inactive) |  |
| N#CSCC(=O)O | 7.59% (inactive) |  |
| O=C(C(Cl)Cl)N1CCOC12CCCCC2 |  | 34.4 µM (active) |
| CCCCCCn1c(=O)c2c(ncn2C)n(C)c1=O | 19.2% (inactive) |  |
| CC(=O)O[C@H]1CC[C@@]2(C)C(=CC[C@@H]3[C@@H]2CC[C@]2(C)C(C(C)=O)=CC[C@@H]32)C1 |  | 23.7 µM (active) |
| Nc1ccc2ccccc2c1S(=O)(=O)O |  | 12.4 µM (active) |

Test: qHTS assay for small molecule agonists of the antioxidant response element (ARE) signaling pathway - cell viability counter screen (AID 743203); further: nearly all actives have a fitted effect of over 55% in size; further: potency means the concentration at half of the fitted maximal effect
Settings: ARE-bla HepG2 viability, CellTiter-Glo luminescence, 16 h; series mostly up to 73.3 µM; viability change, negative = cytotoxic: at the top concentration
Procedure, shortened: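 CellSensor ARE-bla HepG2 cells, 2,000 per well, rested 5 hrs at 37C/5% CO2, then exposed to compound in DMSO for 16 hrs; viability read as CellTiter-Glo luminescence after 30 min at room temperature, in the reporter wells.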

| SMILES | viability change, negative = cytotoxic | Potency |
| --- | --- | --- |
| CCc1cc2cc(OC)c(OC)cc2c(Cc2ccccc2)n1 | 3.43% (inactive) |  |
| CN1CCN(N)CC1 | 11% (inactive) |  |
| COC(=O)N[C@H](C(=O)N[C@@H](Cc1ccccc1)[C@@H](O)CN(Cc1ccc(-c2ccccn2)cc1)NC(=O)[C@@H](NC(=O)OC)C(C)(C)C)C(C)(C)C | 6.52% (inactive) |  |
| O=Cc1ccc(O)c(O)c1O | 8.14% (inactive) |  |
| CC1=NN(c2cc(Cl)c(S(=O)(=O)O)cc2Cl)C(=O)C1N=Nc1ccc(S(=O)(=O)O)cc1 (centres undefined) | -11.3% (inactive) |  |
| O=C1Nc2ccc([N+](=O)[O-])cc2C1=O | -2.96% (inactive) |  |
| CC(C)C[C@H](NC(=O)OCC1c2ccccc2-c2ccccc21)C(=O)O | -1.7% (inactive) |  |
| CCCC(CCC)(C(=O)OCC)C(=O)OCC | 7.8% (inactive) |  |
| COC(=O)/C=C(/C)N | 3.54% (inactive) |  |
| Cc1cn([C@@H]2O[C@H](CO)[C@@H](O)[C@@H]2F)c(=O)[nH]c1=O | 2.31% (inactive) |  |
| CN(C)CC[C@@H](c1ccc(Cl)cc1)c1ccccn1 | 13% (inactive) |  |
| CCOc1ccc(NS(=O)(=O)c2ccc(N)cc2)nn1 | -0.0619% (inactive) |  |
| NC(=O)NS(=O)(=O)c1ccc(Cl)cc1 | 9.11% (inactive) |  |
| Cc1cc(NS(=O)(=O)c2ccc(N)cc2)nc(C)n1 | 6.66% (inactive) |  |
| CCC/C=C/CO | 0.52% (inactive) |  |
| c1ccc(CN(CC2=NCCN2)c2ccccc2)cc1 | -3.21% (inactive) |  |
| CCOC(=O)c1cc(=O)c2c(OCC(COc3cccc4oc(C(=O)OCC)cc(=O)c34)OC(=O)[C@@H](N)CCCCN)cccc2o1 | -2.8% (inactive) |  |
| CCCS(=O)c1ccc2nc(NC(=O)OC)[nH]c2c1 (centres undefined) | -20.1% (inactive) |  |
| CC[C@H]1CC[C@H](NCc2cc3c(cc2OC)[C@H]2C[C@H]2C(=O)N3C)[C@H](c2ccccc2)N1 | -5.84% (inactive) |  |

| SMILES | viability change, negative = cytotoxic | Potency |
| --- | --- | --- |
| CC(C)C(=O)OCC(C)(C)C(O)C(C)C (centres undefined) | 2.21% [at 94.8 µM] (inactive) |  |
| Cc1nc(N)nc(N)c1-c1ccc(Cl)c(Cl)c1 |  | 668 nM (active) |
| CCCC1CCC(=O)O1 (centres undefined) | 7.32% (inactive) |  |
| CCCOc1ccc2c(c1)CC[C@@H]1[C@@H]2CC[C@]2(C)C(OC)CC[C@@H]12 (some centres undefined) | -2.88% (inactive) |  |
| Cc1ccccc1C(=O)Nc1ccc(C(=O)N2CCCC(O)c3cc(Cl)ccc32)c(C)c1 (centres undefined) | -0.392% (inactive) |  |
| O=C(CCCl)NCc1ccccc1 | 2.85% (inactive) |  |
| CC/C=C\CCOC(=O)C(C)C | 15.3% (inactive) |  |
| Cc1onc(-c2ccccc2)c1C(=O)Cl | 7.33% (inactive) |  |
| C/C(=N\O)[C@@H](C)NCC(C)(C)CN[C@H](C)/C(C)=N/O | 9.92% (inactive) |  |
| Cc1c[nH]c(=S)[nH]c1=O | -1.47% (inactive) |  |
| N#CSCC(=O)O | 13.9% (inactive) |  |
| CC(Oc1c(Cl)cccc1Cl)C1=NCCN1 (centres undefined) | -8.7% (inactive) |  |
| O=C(C(Cl)Cl)N1CCOC12CCCCC2 | -15.8% (inactive) |  |
| CCCCCCn1c(=O)c2c(ncn2C)n(C)c1=O | 12.5% (inactive) |  |
| CC(=O)O[C@H]1CC[C@@]2(C)C(=CC[C@@H]3[C@@H]2CC[C@]2(C)C(C(C)=O)=CC[C@@H]32)C1 | 15.1% (inactive) |  |
| Nc1ccc2ccccc2c1S(=O)(=O)O | -1.65% [at 94.8 µM] (inactive) |  |
| Cc1cc2c(s1)Nc1ccccc1N=C2N1CCN(C)CC1 | -7.06% (inactive) |  |
| CCN(CC)CCOc1ccc(Cc2ccccc2)cc1 | -12.3% (inactive) |  |
